# Compound activity deposited in PubChem by National Center for Advancing Translational Sciences (NCATS).
# Shown are actives, neighbours in structure and some others; about 11% of the full set was active somewhere.
# Luciferase inh: inhibitors of firefly (Photinus pyralis) luciferase | P08659 | purified P. pyralis luciferase, luminescence, biochemical | Potency, µM (top dose mostly 115 µM), most hits filed as inhibitors | 2.5% of 76,000 active; also: nearly all actives have a fitted effect of over 65% in size
# Target sequence (P08659 whole entry, looked up): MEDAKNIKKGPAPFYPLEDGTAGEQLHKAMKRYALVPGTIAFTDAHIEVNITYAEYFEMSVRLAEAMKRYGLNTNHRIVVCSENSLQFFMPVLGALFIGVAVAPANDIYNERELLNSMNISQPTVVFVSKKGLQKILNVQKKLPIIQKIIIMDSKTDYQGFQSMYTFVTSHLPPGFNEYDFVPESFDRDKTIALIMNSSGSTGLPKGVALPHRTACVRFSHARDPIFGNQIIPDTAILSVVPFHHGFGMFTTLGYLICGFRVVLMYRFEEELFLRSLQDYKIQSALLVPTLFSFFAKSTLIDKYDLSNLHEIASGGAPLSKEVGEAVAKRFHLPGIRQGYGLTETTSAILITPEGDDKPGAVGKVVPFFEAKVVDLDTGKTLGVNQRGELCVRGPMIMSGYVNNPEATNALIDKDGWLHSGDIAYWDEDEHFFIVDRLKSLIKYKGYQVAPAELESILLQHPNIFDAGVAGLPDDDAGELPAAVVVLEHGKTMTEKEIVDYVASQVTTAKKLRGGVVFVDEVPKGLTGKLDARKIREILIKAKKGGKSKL
#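 Cell-free enzyme assay, 10nM P. pyralis luciferase, luciferin and ATP each at 10uM. Inhibition profiled over a 6-point titration, read as luminescence.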
# HEK cytotox: kills HEK 293 cells | HEK 293 viability, ATP luminescence (CellTiter-Glo), 48-72 h | Potency, µM (top dose mostly 115 µM), for inactives: top-dose activity change, negative = cytotoxicity, hits mostly inhibitors | 6.6% of 94,000 active; also: nearly all actives have a fitted effect of over 60% in size
#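 Luminescence from cellular ATP, measured with CellTiter-Glo, indicates HEK 293 viability. Cells plated at 250 cells/well are treated with compound for 48 or 72 hr at 37 degree Celsius before reagent addition.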
# NPR1 antag: human Npr1 receptor antagonism; P16066; HEK293 hNpr1 GloSensor cGMP, ANP-stimulated luminescence; Potency, µM (doses to about 46.3 µM), inactives show top-dose activity change, negative = inhibition, actives largely listed as inhibitors; 1.6% of 76,000 active; AID 1347048; calls by dose curve; also: nearly all actives have a fitted effect of over 60% in size
#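 Compound pre-incubated 30 min at room temperature on GloSensor-loaded HEK293 cells stably carrying hNpr1 and the pGS-40F cGMP biosensor. Stimulation uses hNppA at 0.1 nM final; luminescence is taken at baseline and 20 min post-agonist.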
# NIH3T3 tox: cytotoxic compounds in NIH 3T3 cells. 4.3% of 94,000 active. NIH 3T3 viability, CellTiter-Glo ATP luminescence, 48-72 h. AID 1345082. Potency, µM (top dose mostly 96.7 µM), without a hit: at the top dose activity change, negative = cytotoxicity, hits mostly inhibitors; also: nearly all actives have a fitted effect of over 55% in size
#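 Luminescent ATP readout (CellTiter-Glo, 10 min RT) after 48 or 72 hr compound exposure of NIH 3T3 cells seeded at 400 cells/well in 1536-well format; quantitative HTS.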
# Active calls of the source: *; i = inactive; ? = inconclusive; · = no result shown; ! = not active in a repeat; [ ] = another dose, or the depositor's remark. Unless noted, calls follow the shape of the dose curve; as a rule, active = well fitted curve in the direction sought with a large enough effect; inconclusive = small, poorly fitted or top-dose-only effect, or another doubt; inactive = no such curve, though single readings can be large; an effect the other way counts as inactive or inconclusive. % is scaled to controls: 0 for no effect and ±100 for the full control effect; potency is read from the fitted curve at half-maximal effect.
SMILES,Luciferase inh,HEK cytotox,NPR1 antag,NIH3T3 tox
Cc1cc(C)cc(-c2ccc(CN3CCCC(NC(=O)c4ccc(C(F)(F)F)cc4)C3)cc2)c1 (configuration not stated),·,-5%,·,-8%
Cc1ccc(C2Cn3nnc(C(=O)N4CCC(C(=O)NCc5ccco5)CC4)c3CO2)cc1 (configuration not stated),32µM*,3%,5%,i
COCCn1ncc(N2CCCC(CC(=O)N(C)C3CCN(C)CC3)C2)cc1=O (configuration not stated),·,-2%,·,-28%
Cc1oc2ccn(Cc3ccccc3F)c(=O)c2c1C(=O)NCc1cc(F)cc(F)c1,i,35µM*,-4%,?
c1ccc2c(c1)CCN2C1CN(CC2CC2)C1,·,-3%[230 µM],·,5%[174 µM]
Cc1ccc([S+](=O)([O-])N2CCC[C@@H]2C(=O)N2CCC(N3CCOC3=O)CC2)cc1,·,i,·,0%
CN(C)CCNC(=O)C1(C)CN(Cc2ccccc2)Cc2ccc(Nc3ccccc3)nc21 (configuration not stated),i,28µM*,1%,16µM*
O=C(NCCc1ccc(Cl)cc1)c1ccc2nnc(-c3cccc(C(F)(F)F)c3)n2c1,·,?,·,22µM*
CCCCn1c(=O)c(C(=O)N2CCN([S+](=O)([O-])c3c(C)noc3C)CC2)nc2cccnc21,·,-24%,·,-23%
O=C(c1ccccc1F)N1CCC2(CC1)NCCc1c2[nH]c2ccccc12,i,79µM*,3%,-6%
CCOC1CCOC2(CCN(C(=O)c3ccc4c(c3)OCO4)CC2)C1 (configuration not stated),·,-14%,·,-20%
CN(C)Cc1ccc2c(c1)c(OC(C)(C)C(=O)NC1CC1)nn2Cc1ccccc1,i,-23%[172 µM],4%[70.6 µM],?
COc1ccc(CNC(=O)C2CCN(c3nccc(Nc4ccc(C)cc4)n3)CC2)cc1,·,?,·,28µM*
COc1ccc2nc(NC(=O)Cn3nc4c(cc3=O)CCCC4)sc2c1,?,-23%,-2%,-2%
Clc1ccc(Cn2ccnc2-c2cc3n(n2)CCCNC3)cc1Cl,i,?,-4%,25µM*
Cn1cnc2ccc(-c3cccc(C(F)(F)F)c3)nc2c1=O,i,?,-10%[70.6 µM],?
CC(=O)Nc1ccc(CN2CCC3(CC2)CNc2ccccc2[S+](=O)([O-])N3)cc1,i,-7%,2%,-8%
COc1ccc(C(=O)N2CCC(Cc3noc(C4CCOCC4)n3)C2)cc1F (configuration not stated),i,-7%,-1%,-2%
O=C(NC[C@H]1Cn2c(-c3ccc(Cl)cc3)cnc2CO1)Nc1ccccc1,i,63µM*,?,?
COCCNC(=O)c1ccc(OC2CCN(CCc3ccccc3)CC2)c(Cl)c1,i,?,11%,?
Cc1ccc(N2CCC(NC(=O)Cc3cccc(F)c3)C2=O)cc1 (configuration not stated),i,25µM*,7%,32µM*
COc1ccc(F)cc1-c1cccc(C(=O)NCCNC(=O)c2ccc(Cl)nc2)c1,·,40µM*,·,?
COc1cccc(CNC(=O)c2c(C)oc3ccn(Cc4ccc(F)cc4)c(=O)c23)c1,i,40µM*,-19%,?
Cc1ccc(-c2cccc(CN3CCCC3C(=O)N3CCN(c4ncccn4)CC3)c2)cc1Cl (configuration not stated),·,14µM*,·,?
CC1(C)[C@H](Cc2cc(CC3CCCCC3)on2)C[C@@H]1NC(=O)c1ccco1,i,25µM*,?,71µM*
SMILES,Luciferase inh,HEK cytotox,NPR1 antag,NIH3T3 tox
C[C@]12CC[C@H](O)CC1=CCN(Cc1cccc(OC(F)(F)F)c1)C2,·,?,·,-25%
O=C1c2c(nc(COc3ccc4c(c3)OCO4)n2Cc2ccccc2)NCCN1CCOc1ccccc1,i,40µM*,-28%,?
O=C(NCCCn1ccnc1)c1ccc2nc(-c3ccc(F)cc3)cn2c1,?,5%,-2%,-13%
COc1ccc(NC(=O)Cn2c(-c3ccc(Cl)cc3)nc(C)cc2=O)cc1OC,i,?,0%,-12%
CNC(=O)C1CCCN1C(=O)c1cccc(-c2ccccn2)c1 (configuration not stated),·,-20%[172 µM],·,-15%[138 µM]
CNC(=O)c1cc(C2CC2)nc2c1c(C1CCCN(C(=O)c3ccccc3F)C1)nn2C (configuration not stated),·,i,·,-26%
O=C(NCCc1ccccc1)C1CCCCN1Cc1ccc(-c2cccs2)cc1 (configuration not stated),·,?,·,45µM*
Cc1ccc(-c2cnc([C@@H]3COCCN3Cc3ccncc3)[nH]2)cc1,i,-6%[172 µM],4%[70.6 µM],2%[174 µM]
CCc1nc2c(c(-c3ccc(Cl)cc3)n1)CCN(Cc1ccc(C#N)cc1)CC2,i,40µM*,7%,?
COCCN1Cc2ccc(NCC(C)C)nc2C(C)(C(=O)Nc2cccc(F)c2)C1 (configuration not stated),i,45µM*,-12%[70.6 µM],25µM*
CCN1C(=O)CN(C(=O)c2cccc(C)c2)CC12CCOCC2,i,-15%,2%,-24%
O=C(Cc1cccc(F)c1)N1CCOCC12CCN(Cc1ccccc1)CC2,i,?,-1%[70.6 µM],100µM*
CN1CC2(CCN(C(=O)c3cccc(C#N)c3)CC2)CC1CN1CCOCC1 (configuration not stated),·,-6%,·,-11%
Cc1ccc(NC(=O)c2ccc3c(c2)N(C)C2CCCCN2C3=O)cc1C (configuration not stated),40µM*,?,-3%,?
CCC1Oc2ccc(NC(=O)C3CCCC3)cc2CN(Cc2ccccc2Cl)C1=O (configuration not stated),i,79µM*,-5%,?
COc1ccc(CCNC(=O)C2CCCN(c3ccnc4ccnn34)C2)cc1 (configuration not stated),·,-9%,·,-25%
COCCN1CCCCCC(O)c2cc(C(=O)NCCCN3CCCc4ccccc43)ccc21 (configuration not stated),i,40µM*,-8%,?
Cc1ccccc1-c1cc(-c2c(C)noc2C)cc2c1C(=O)N(C)C2,i,?,-1%[70.6 µM],?
COCCn1c(=O)c(C(=O)NCc2cccc(C(F)(F)F)c2)nc2cccnc21,·,-27%,·,?
C[C@@H](NC(=O)C[C@@H]1c2nc(NC(=O)CC(C)(C)C)sc2C[C@@H]2[C@](C)(CO)[C@H](O)CC[C@]21C)c1ccccc1,i,40µM*,1%,?
O=C(c1nc(-c2ccc(Cl)cc2)c2ccccn12)N1CCOCC1,i,112µM*,5%[70.6 µM],?
O=C(NC1CN(c2ccnc3ccnn23)C1)c1ccc(Cl)cc1,·,-19%[172 µM],·,?
O=C(Nc1cccc2ccccc12)O[C@@H]1CO[C@H]2[C@@H]1OC[C@@H]2NS(=O)(=O)c1ccc2ccccc2c1,i,?,0%,79µM*
CC1=C[C@@H](CNS(=O)(=O)c2ccccc2)[C@H](C(C)C)C[C@H]1Cc1nnc(-c2ccncc2)o1,i,25µM*,?,20µM*
